Measured values as given in PubChem BioAssay (NCATS).
Results filed as inconclusive are left out. Calls of active or inactive are those of the source. Unless noted, calls come from the whole dose curve; as a rule, active = well fitted curve in the direction sought with a large enough effect; inconclusive = small, poorly fitted or top-dose-only effect, or another doubt; inactive = no such curve, though single readings can be large; an effect the other way counts as inactive or inconclusive.

Experiments:
[1] = Validation screen for inhibitors of Lassa infection (AID 463096; calls by dose curve; note: % is set by controls: 0 for no effect and ±100 for the full control effect)
[2] = Inducers of the Endoplasmic Reticulum Stress Response (ERSR) in human glioma: Validation (AID 504836); note: 0% is about no effect
Procedure, shortened: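 ERSR induction read as luciferase luminescence (Bright-Glo, 10 min at room temperature) in stably transfected human U87-MG glioma cells exposed to compounds for 16 h, using GRP78 as sensor.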

[3] = qHTS for Inhibitors of the Functional Ribonucleoprotein Complex (vRNP) of Lassa (LASV) Arenavirus: LASV Primary Screen - GLuc reporter signal (AID 1347082; calls by dose curve; tested in HEK293 reporter line; note: series mostly up to about 57 µM; % is set by controls: 0 for no effect and ±100 for the full control effect; nearly all actives have a fitted effect of over 60% in size)
[4] = qHTS for Inhibitors of the Functional Ribonucleoprotein Complex (vRNP) of Lassa (LASV) Arenavirus: Viability assay - alamar blue signal for LASV Primary Screen (AID 1347083; calls by dose curve; tested in HEK293 reporter line; note: series mostly up to about 57 µM; % is set by controls: 0 for no effect and ±100 for the full control effect; nearly all actives have a fitted effect of over 80% in size)
[5] = qHTS for Inhibitors of the Functional Ribonucleoprotein Complex (vRNP) of Lymphocytic Choriomeningitis Arenaviruses (LCMV): Viability assay - alamar blue signal for LCMV Primary Screen (AID 1347085; calls by dose curve; tested in HEK293 reporter line; note: series mostly up to about 57 µM; % is set by controls: 0 for no effect and ±100 for the full control effect; nearly all actives have a fitted effect of over 80% in size)
[6] = molecular target: Nucleoprotein (Lymphocytic choriomeningitis virus (strain Armstrong)) (UniProt P09992); assay: qHTS for Inhibitors of the Functional Ribonucleoprotein Complex (vRNP) of Lymphocytic Choriomeningitis Arenaviruses (LCMV): LCMV Primary Screen - GLuc reporter signal (AID 1347086; calls by dose curve; note: series mostly up to about 57 µM; % is set by controls: 0 for no effect and ±100 for the full control effect; nearly all actives have a fitted effect of over 70% in size)
Chain of Nucleoprotein (Lymphocytic choriomeningitis virus (strain Armstrong)) (P09992 whole entry, looked up): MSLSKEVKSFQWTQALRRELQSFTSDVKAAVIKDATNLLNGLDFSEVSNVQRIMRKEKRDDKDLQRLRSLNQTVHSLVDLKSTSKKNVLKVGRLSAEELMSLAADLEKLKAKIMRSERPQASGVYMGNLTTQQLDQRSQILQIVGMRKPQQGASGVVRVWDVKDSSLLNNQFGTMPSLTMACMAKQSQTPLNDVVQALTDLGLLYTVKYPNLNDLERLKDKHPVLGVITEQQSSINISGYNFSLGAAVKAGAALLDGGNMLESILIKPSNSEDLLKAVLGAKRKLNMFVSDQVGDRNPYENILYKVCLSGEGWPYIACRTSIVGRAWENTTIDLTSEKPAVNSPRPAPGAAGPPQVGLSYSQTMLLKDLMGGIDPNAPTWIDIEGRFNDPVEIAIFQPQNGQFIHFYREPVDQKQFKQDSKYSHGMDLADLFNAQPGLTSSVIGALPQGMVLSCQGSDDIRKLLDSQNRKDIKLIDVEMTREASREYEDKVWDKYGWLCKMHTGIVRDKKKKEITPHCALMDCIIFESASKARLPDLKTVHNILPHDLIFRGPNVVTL

[7] = molecular target: M-phase phosphoprotein 8 (Homo sapiens) (UniProt Q99549); assay: qHTS Validation Assay for Inhibitors for MPP8 Chromodomain Interactions with Methylated Histone Tails (AID 488949);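 note: AlphaScreen signal from MPP8 chromodomain bound to biotinylated H3K9me3 peptide; top concentration of the series differs between compounds; % is set by controls: 0 for no effect and ±100 for the full control effect; nearly all actives have a fitted effect of over 55% in size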
Chain of M-phase phosphoprotein 8 (Homo sapiens) (Q99549 whole entry, looked up): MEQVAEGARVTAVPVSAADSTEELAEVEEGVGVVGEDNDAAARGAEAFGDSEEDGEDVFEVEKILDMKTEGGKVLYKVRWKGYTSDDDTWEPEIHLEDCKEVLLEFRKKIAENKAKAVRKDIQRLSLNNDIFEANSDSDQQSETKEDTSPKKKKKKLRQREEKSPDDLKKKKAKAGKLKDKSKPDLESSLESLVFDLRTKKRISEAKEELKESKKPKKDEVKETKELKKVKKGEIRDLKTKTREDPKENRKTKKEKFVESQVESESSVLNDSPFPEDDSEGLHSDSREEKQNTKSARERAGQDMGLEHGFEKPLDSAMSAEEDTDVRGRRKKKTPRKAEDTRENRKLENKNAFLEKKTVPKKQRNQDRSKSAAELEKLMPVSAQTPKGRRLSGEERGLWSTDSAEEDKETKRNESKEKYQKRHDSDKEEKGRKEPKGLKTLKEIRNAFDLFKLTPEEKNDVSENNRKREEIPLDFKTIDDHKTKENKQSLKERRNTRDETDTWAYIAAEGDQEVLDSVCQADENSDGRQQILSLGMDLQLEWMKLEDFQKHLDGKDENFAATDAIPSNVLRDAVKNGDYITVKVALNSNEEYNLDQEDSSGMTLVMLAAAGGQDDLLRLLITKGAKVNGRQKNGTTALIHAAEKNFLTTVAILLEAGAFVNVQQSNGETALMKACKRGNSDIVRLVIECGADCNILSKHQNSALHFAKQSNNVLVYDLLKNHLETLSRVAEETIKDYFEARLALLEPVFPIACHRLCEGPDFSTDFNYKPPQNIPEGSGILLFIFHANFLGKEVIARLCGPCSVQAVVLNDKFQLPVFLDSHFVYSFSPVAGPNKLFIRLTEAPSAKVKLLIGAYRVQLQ
Procedure, shortened: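 AlphaScreen read-out: streptavidin donor and nickel chelate acceptor beads (final 10 ug/mL), 30 min in the dark at RT. Complex of 50 nM MPP8 and 50 nM b-H3(1-18)K9me3 peptide had been exposed to compounds for 30 min beforehand.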

[8] = molecular target: Ubiquitin carboxyl-terminal hydrolase 1 (Homo sapiens) (UniProt O94782); assay: Inhibitors of USP1/UAF1: Pilot qHTS (AID 504865); note: nearly all actives have a fitted effect of over 35% in size; note: potency is the fitted concentration of half-maximal effect
Chain of Ubiquitin carboxyl-terminal hydrolase 1 (Homo sapiens) (O94782 whole entry, looked up): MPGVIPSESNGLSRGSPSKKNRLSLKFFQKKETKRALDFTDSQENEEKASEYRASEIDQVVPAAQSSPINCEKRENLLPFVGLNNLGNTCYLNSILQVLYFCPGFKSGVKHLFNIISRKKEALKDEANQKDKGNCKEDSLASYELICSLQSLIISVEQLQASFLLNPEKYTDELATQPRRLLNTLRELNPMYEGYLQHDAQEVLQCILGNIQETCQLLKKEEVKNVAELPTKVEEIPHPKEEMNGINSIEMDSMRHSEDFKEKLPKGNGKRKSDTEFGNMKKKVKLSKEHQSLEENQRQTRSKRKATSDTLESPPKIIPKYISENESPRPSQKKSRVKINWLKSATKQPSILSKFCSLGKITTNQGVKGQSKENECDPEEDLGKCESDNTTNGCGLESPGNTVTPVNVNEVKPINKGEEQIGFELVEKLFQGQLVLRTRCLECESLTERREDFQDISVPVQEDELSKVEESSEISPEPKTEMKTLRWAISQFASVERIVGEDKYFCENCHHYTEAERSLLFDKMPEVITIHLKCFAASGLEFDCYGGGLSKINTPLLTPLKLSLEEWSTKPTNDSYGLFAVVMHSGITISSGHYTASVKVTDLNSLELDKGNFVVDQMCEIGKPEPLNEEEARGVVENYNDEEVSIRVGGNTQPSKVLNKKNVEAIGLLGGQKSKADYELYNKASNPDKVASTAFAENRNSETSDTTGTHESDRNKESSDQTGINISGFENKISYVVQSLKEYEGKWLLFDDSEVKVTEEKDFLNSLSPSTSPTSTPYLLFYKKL
Procedure, shortened: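 1nM USP1/UAF1 + cpd, 15 min RT; start w/ Ub-Rho 150nM final; kinetic FL 480/540 nm, 6 reads q60 s. Buffer 50mM HEPES pH 7.8, 0.5mM EDTA, 1mM TCEP, 0.01% Tween-20, 0.1 mg/ml BSA.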

[9] = molecular target: Arylsulfatase A (Homo sapiens) (UniProt P15289); assay: qHTS screen for enhancers of Arylsulfatase A (ASA1): LOPAC Validation Assay (AID 720538); note: 0% is about no effect
Procedure, shortened: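 Read-out: fluorescence at Ex=525/Em=598 nm after 1N NaOH final stop. Patient fibroblasts carrying ASA-I179S had 48h compound exposure, then 14h room-temperature pNCS hydrolysis (0.5mM final) in lysis buffer. Signal increase = enhanced activity.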

[10] = qHTS Assay for Identifying Gametocytocidal Compounds (AID 743244);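 note: % is set by controls: 0 for no effect and ±100 for the full control effect; actives lower the fluorescent signal which means gametocytes are killed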; details: P. falciparum 3D7 stage III-V gametocytes, alamarBlue, 72 h; max response: stronger effect = lower value
Procedure, shortened: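 Compounds are pinned into medium, gametocytes (stage III–V, 3D7, 20,000 cells/well) added, and plates held 72 h at 37 °C in 5% CO2. AlamarBlue follows for 24 h before fluorescence reading.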

[11] = molecular target: Alpha-galactosidase (Coffea arabica) (UniProt Q42656); assay: Counterscreen for Glucocerebrosidase Inhibitors: qHTS Assay for Coffee Bean alpha-Galactosidase at pH 4.5 (AID 957);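 note: series mostly up to about 77 µM; plate controls were enzyme alone for no effect and no enzyme for full effect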
Chain of Alpha-galactosidase (Coffea arabica) (Q42656 whole entry, looked up): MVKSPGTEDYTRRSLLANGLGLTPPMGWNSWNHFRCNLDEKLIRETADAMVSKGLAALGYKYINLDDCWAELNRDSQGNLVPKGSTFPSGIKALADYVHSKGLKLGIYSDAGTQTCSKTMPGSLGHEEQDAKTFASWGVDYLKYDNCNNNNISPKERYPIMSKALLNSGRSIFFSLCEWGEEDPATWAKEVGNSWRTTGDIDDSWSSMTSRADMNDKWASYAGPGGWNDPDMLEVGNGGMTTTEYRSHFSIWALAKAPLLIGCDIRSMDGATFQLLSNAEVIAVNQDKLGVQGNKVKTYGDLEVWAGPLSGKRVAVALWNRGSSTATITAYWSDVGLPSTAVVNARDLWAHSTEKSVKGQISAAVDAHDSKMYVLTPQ
Procedure, shortened: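 Fluorogenic read-out: 4-methylumbelliferone at Ex 365/Em 440 nm after NaOH/glycine stop (pH 10). Enzyme 2 nM, 4-MU-alpha-galactoside 80 uM, citrate buffer pH 4.5, 20 min RT; normalized to no-enzyme and enzyme controls.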

[12] = molecular target: Alpha-galactosidase (Coffea arabica) (UniProt Q42656); assay: Counterscreen for Glucocerebrosidase Inhibitors: qHTS Assay for Coffee Bean alpha-Galactosidase at pH 5.9 (AID 998);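 note: plate controls were uninhibited enzyme for no effect and no-enzyme basal signal for full effect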
Procedure, shortened: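 Fluorogenic 4-MU substrate hydrolysis, 80 uM substrate and 2 nM coffee bean alpha-galactosidase, pH 5.9 citrate buffer, 20 min at room temperature, then NaOH/glycine stop. Titration 0.7 nM–77 uM, normalized to no-enzyme and enzyme controls, AC50 via Hill equation.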

[13] = molecular target: Flap endonuclease 1 (Homo sapiens) (UniProt P39748); assay: qHTS Validation Assay for the Inhibitors of Human Flap endonuclease 1 (FEN1) (AID 488816); note: % is set by controls: 0 for no effect and ±100 for the full control effect
Chain of Flap endonuclease 1 (Homo sapiens) (P39748 whole entry, looked up): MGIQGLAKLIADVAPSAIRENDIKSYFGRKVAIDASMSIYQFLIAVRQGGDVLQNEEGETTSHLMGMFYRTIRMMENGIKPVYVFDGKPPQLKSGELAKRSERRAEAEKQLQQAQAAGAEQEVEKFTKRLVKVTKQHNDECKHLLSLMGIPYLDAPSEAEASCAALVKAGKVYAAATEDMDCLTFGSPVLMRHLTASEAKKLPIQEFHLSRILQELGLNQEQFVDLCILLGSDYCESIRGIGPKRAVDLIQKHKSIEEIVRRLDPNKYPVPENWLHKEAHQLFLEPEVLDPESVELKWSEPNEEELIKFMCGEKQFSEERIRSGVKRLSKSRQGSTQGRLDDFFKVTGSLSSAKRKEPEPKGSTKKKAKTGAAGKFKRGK
Procedure, shortened: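 qHTS format: compounds and 10 nM FEN1 incubated 15 min at room temperature before adding 50 nM substrate. Cleavage followed by reads at 0 and 15 min; normalized data fitted to a four-parameter Hill curve.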

[14] = HTS Assay for Allosteric Antagonists of the Human D2 Dopamine Receptor: Hit Validation in HTRF (AID 624455); note: % is set by controls: 0 for no effect and ±100 for the full control effect
Procedure, shortened: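 HTRF read-out; cells stably expressing D1 receptor; hits scored for inhibition of D1-mediated response. Primary screen: calcium flux, force-coupled inducible Hek293 Trex D2 line, antagonism vs EC80 dopamine.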

[15] = molecular target: Cytochrome P450 3A4 (Homo sapiens) (UniProt P08684); assay: qHTS Assay for Inhibitors and Substrates of Cytochrome P450 3A4 (AID 884); note: potency is the fitted concentration of half-maximal effect; nearly all actives have a fitted effect of over 50% in size
Procedure, shortened: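 Luminescent readout of luciferin produced by CYP3A4 (20 nM) dealkylation of Luciferin-PPXE, 25 uM (its KM). NADPH-driven reaction ran 60 min at RT after 10 min compound preincubation; data scaled to 57 uM ketoconazole as 100% inhibition.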

[16] = molecular target: Chromobox protein homolog 1 (Homo sapiens) (UniProt P83916); assay: qHTS Validation Assay for Inhibitors of HP1-beta Chromodomain Interactions with Methylated Histone Tails (AID 488953);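 note: loss of AlphaScreen luminescence from HP1-beta binding biotinylated H3K9me3 peptide; series mostly up to about 110 µM; % is set by controls: 0 for no effect and ±100 for the full control effect; nearly all actives have a fitted effect of over 50% in size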
Chain of Chromobox protein homolog 1 (Homo sapiens) (P83916 whole entry, looked up): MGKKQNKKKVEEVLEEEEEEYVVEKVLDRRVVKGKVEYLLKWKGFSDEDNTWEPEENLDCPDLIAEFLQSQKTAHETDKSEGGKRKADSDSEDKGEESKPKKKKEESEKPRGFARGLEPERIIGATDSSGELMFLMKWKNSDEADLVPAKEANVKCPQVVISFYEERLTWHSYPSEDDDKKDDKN
Procedure, shortened: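 AlphaScreen proximity readout: streptavidin donor and Ni-chelate acceptor beads, 10 ug/mL final, 30 min dark, RT. Complex of 50 nM HP1-beta and 50 nM b-H3(1-18)K9me3 formed 30 min, then compound-treated 30 min; PBS pH 7.4/0.01% Tween-20.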

[17] = Validation screen for small molecules that induce genotoxicity in human embryonic kidney (HEK293T) cells expressing luciferase-tagged ELG1 (AID 493106); note: 0% is about no effect
Procedure, shortened: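 qHTS format; 2,000 HEK293T ELG1-luc cells/well; 23 nL compound via pin tool; 16 hr, 37 °C/5% CO2; ONE-Glo, 30 min RT; luminescence read.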

[18] = molecular target: ATPase family AAA domain-containing protein 5 (Homo sapiens) (UniProt Q96QE3); assay: Validation screen for small molecules that inhibit ELG1-dependent DNA repair in human embryonic kidney (HEK293T) cells expressing luciferase-tagged ELG1 (AID 493107); note: potency is the fitted concentration of half-maximal effect; nearly all actives have a fitted effect of over 70% in size
Chain of ATPase family AAA domain-containing protein 5 (Homo sapiens) (Q96QE3 whole entry, looked up, the tested form may be a part): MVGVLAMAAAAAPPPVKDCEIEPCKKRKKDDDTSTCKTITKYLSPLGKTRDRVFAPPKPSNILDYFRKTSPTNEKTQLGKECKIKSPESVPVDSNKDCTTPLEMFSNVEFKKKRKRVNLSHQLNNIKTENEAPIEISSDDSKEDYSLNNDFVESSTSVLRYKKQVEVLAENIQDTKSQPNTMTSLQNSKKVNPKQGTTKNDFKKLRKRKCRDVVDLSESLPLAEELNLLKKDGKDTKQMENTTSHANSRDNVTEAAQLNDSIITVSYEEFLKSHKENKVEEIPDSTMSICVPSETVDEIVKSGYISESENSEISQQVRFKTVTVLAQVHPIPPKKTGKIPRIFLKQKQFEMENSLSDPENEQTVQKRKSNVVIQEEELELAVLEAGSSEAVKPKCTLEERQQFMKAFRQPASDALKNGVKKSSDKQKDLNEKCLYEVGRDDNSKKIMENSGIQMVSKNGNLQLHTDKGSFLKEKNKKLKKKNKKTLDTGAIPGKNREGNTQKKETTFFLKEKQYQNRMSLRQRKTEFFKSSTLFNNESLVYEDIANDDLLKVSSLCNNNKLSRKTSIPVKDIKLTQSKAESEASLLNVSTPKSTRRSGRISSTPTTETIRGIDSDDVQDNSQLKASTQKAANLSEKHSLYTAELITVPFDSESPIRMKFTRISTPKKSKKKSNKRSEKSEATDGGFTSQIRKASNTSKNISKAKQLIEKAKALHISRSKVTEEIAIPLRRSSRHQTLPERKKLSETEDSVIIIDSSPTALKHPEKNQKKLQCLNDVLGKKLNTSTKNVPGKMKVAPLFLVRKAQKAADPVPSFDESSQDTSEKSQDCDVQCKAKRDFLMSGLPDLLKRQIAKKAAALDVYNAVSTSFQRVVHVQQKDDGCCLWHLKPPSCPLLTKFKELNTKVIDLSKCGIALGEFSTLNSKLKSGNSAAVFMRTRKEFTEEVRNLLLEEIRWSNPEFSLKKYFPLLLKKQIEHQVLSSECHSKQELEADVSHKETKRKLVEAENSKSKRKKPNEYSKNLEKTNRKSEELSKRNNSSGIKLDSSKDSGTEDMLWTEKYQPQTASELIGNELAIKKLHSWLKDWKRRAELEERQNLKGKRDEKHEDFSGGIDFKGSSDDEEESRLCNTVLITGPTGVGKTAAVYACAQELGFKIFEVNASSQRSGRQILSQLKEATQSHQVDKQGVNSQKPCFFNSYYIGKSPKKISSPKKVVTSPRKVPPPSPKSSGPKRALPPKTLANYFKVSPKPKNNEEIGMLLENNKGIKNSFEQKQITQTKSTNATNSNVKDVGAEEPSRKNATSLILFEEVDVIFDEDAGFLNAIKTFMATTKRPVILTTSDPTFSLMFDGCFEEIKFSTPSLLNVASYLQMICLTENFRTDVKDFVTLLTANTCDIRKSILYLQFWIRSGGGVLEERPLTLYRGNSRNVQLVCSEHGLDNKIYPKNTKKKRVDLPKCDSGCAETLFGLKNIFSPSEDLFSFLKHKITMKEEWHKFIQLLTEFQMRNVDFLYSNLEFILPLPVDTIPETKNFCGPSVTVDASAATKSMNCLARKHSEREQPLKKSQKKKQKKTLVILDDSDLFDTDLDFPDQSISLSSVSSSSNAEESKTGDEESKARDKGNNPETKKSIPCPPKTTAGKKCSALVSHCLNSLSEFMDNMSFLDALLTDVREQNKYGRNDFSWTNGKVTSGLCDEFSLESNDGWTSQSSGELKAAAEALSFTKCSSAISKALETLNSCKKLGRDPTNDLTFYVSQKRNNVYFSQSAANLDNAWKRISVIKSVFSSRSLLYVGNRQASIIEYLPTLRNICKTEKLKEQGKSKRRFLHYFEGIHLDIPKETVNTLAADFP
Procedure, shortened: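 ELG1-luciferase HEK293T reporter; 5-fluorouridine + compound/DMSO, 16 hr, 37 °C, 5% CO2; ONE-Glo 30 min RT; luminescence read, qHTS format.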

[19] = Nrf2 qHTS screen for inhibitors: Validation (AID 493153; active = well fitted inhibition curve with a large enough effect in the main read-out, with a control signal flat, not every such curve was filed as active; note: potency is the fitted concentration of half-maximal effect); details: Potency: luciferase luminescence; viability change: measured here: cytotoxicity max response
Procedure, shortened: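 Concentration-response test in A549 ARE_Fluc reporter cells (5% FBS OPTI-MEM), compound exposure 18-24 h at 37°C, 5% CO2. Cell viability measured first by CellTiter-Fluor fluorescence; ARE-driven luciferase luminescence then measured as Nrf2 activity.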

[20] = qHTS for Inhibitors of ATXN expression: Validation (AID 588378); note: potency is the fitted concentration of half-maximal effect; nearly all actives have a fitted effect of over 75% in size
Procedure, shortened: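 Cells: HEK293-ATXN2-FFLuc, phenol-red free DMEM, 2 h attachment. Compound pin-transfer, 24 h, 37 degrees C, 5% CO2. CellTiter-Fluor 30 min, Ex405/Em525; Bright-Glo 5 min, luminescence 2 s exposure.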

COc1cc(C(O)CO)ccc1OS(=O)(=O)O (stereo not drawn)
inactive: Potency [1] | outcome [2] | Potency [3] | Potency [4] | Potency [5] | Potency [6]

CC(/C=C/c1cccc(Oc2ccc(F)cc2)c1)N(O)C(N)=O (stereo not drawn)
inactive: Potency [1] | outcome [2] | Potency [3] | Potency [4] | Potency [5] | Potency [6]

CC1CN(S(=O)(=O)c2cccc3cnccc23)CCN1 (stereo not drawn)
inactive: Potency [1] | outcome [2] | Potency [3] | Potency [4] | Potency [5] | Potency [6]

C#CCN1C(C)=C(C(=O)OC)C(c2cccc([N+](=O)[O-])c2)C(C(=O)OCC)=C1C (stereo not drawn)
inactive: Potency [1] | outcome [2] | Potency [3] | Potency [4] | Potency [5] | Potency [6]

S=C(S)OC1CC2CC1C1CCCC21 (stereo not drawn)
inactive: Potency [1] | outcome [2] | Potency [3] | Potency [4] | Potency [5] | Potency [6]

O=C(O)CNC(=O)C(CS)Cc1ccccc1 (stereo not drawn)
inactive: Potency [1] | Potency [7] | outcome [2] | Potency [8] | Potency [9] | max response [10] -3.2% | Potency [3] | Potency [4] | Potency [5] | Potency [6]

CC(C)(C)NCC(O)COc1cccc2[nH]c(=O)[nH]c12 (stereo not drawn)
inactive: Potency [1] | outcome [2] | Potency [3] | Potency [4] | Potency [5] | Potency [6]

NCC(O)(CS(=O)(=O)O)c1ccc(Cl)cc1 (stereo not drawn)
inactive: Potency [1] | outcome [2] | Potency [3] | Potency [4] | Potency [5] | Potency [6]

CC(C)C[C@H](NC(=O)C1OC1C(=O)O)C(=O)NCCCCN=C(N)N (stereo partly drawn)
inactive: Potency [1] | outcome [2] | Potency [3] | Potency [4] | Potency [5] | Potency [6]

NC(C(=O)N[C@@H]1C(=O)N2C(C(=O)O)=C(Cl)CS[C@H]12)c1ccccc1 (stereo partly drawn)
inactive: Potency [1] | outcome [2] | Potency [3] | Potency [4] | Potency [5] | Potency [6]

Cn1ccnc1
inactive: outcome [11] | outcome [12] | Potency [1] | Potency [13] | outcome [2] | outcome [14] | Potency [3] | Potency [4] | Potency [5] | Potency [6]

CC(=O)N[C@H](C(=O)O)C(C)(C)SN=O
inactive: Potency [1] | outcome [2] | Potency [3] | Potency [4] | Potency [5] | Potency [6]

Brc1c(Br)c(Br)c2n[nH]nc2c1Br
inactive: outcome [11] | outcome [12] | Potency [1] | Potency [13] | Potency [7] | Potency [16] | outcome [17] | outcome [2] | Potency [3] | Potency [4] | Potency [5] | Potency [6]
active: Potency [15] 3.16 µM | Potency [18] 25.9 µM | Potency [19] 18.4 µM | Potency [8] 56.2 µM | Potency [20] 28.2 µM
-14.6%: viability change [19]
